# An excerpt weighted towards active compounds, which were near 2.3% of everything screened.
# ABHD5-PLIN5 inh = ABHD5-PLIN5 protein interaction inhibition. Q00G26+Q8WTS1. Split G. princeps luciferase complementation, luminescence, 4 h. inhibition, % at 4 µM. 0.78% of 360,000 active. AID 602281;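 active = inhibition above the mean inhibition across every tested compound plus 3 SD, cut at about 22% in these data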;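 also: 0% = DMSO only wells and the 100% control is not disclosed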
# NTR1 agonist = activates human neurotensin receptor 1; P30989; NTR1-U2OS beta-arrestin-GFP spot imaging, agonist mode; activation, % at 20 µM; 0.17% of 330,000 active;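 active = activation at or above 40% of the spot to cytoplasm intensity ratio, with at least 20 cells analyzed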;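 also: 0% = DMSO without peptide and 100% = 100 nM NTR1 peptide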
# Granule exo inh = lytic granule exocytosis inhibition. TALL-104 LAMP-1 surface exposure, flow cytometry; cells stimulated with thapsigargin and PMA. inhibition, % at 10 µM. 0.66% of 360,000 active;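 active = inhibition above about 55%, limit read from the data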
# m5-HT2A agonist = agonists of mouse serotonin 5-HT2A receptor (HTR2A). P35363. CHO-K1 mHTR2A beta-arrestin complementation, luminescence; percent of 30 µM serotonin response. activation, % at 7.6 µM. 0.66% of 360,000 active;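 active = activation above a run cutoff, the mean activation of all tested compounds plus 3 SD, cut at about 14% in these data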;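 also: 0% = plate median of compound wells and 100% = 30 µM serotonin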
# Target sequence (P35363 whole entry, looked up): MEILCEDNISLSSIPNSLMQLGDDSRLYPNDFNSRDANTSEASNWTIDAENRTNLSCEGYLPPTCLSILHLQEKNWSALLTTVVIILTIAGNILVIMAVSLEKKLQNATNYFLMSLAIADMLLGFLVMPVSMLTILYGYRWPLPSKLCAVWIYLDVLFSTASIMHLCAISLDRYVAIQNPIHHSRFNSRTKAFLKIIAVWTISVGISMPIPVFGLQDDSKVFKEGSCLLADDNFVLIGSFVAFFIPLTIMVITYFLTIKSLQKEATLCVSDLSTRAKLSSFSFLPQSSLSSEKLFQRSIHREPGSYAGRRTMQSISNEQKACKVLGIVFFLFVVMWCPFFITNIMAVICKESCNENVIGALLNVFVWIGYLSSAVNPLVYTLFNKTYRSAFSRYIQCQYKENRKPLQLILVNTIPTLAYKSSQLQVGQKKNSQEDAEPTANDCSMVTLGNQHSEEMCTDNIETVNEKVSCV
# Beta2AR agonist = human beta-2 adrenergic receptor agonism by FAP | Am2.2-beta2AR cells, FAP receptor internalization, flow cytometry | 0.43% of 340,000 active | P07550 | response, % (test concentration not listed) | AID 504454;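 active = response above a set limit, near 3 SD of response in nonfluorescent compounds, cut at about 42% in these data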
# ABHD5-PLIN5 conf = confirmation of human ABHD5-PLIN5 interaction inhibitors. inhibition, % at 4 µM. shares compounds with ABHD5-PLIN5 inh. biochemical ABHD5-PLIN5 interaction, luminescence. 67% of 2,200 active. AID 651612; in the data active = inhibition above about 23%;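 also: 0% = DMSO vehicle wells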
# HNF4 split-luc = HNF4 split-luciferase signal hit, counter-screen; shares compounds with ABHD5-PLIN5 inh; HNF4 dimerization, luminescence, biochemical; inhibition, % at 4 µM; 77% of 2,200 active; AID 651674;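 active = mean inhibition across replicate wells exceeding the computed hit threshold, cut at about 13% in these data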;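 also: light from luciferase halves that rejoin when HNF4 fusion proteins dimerize; 0% = DMSO only wells and the 100% control is not given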
# Starred values were filed as active, the others as inactive; . = not tested or not shown.
SMILES,ABHD5-PLIN5 inh,NTR1 agonist,Granule exo inh,m5-HT2A agonist,Beta2AR agonist,ABHD5-PLIN5 conf,HNF4 split-luc
NC(=O)c1nnn(Cc2cc(Cl)c(C(=O)c3ccc(Cl)cc3)c(Cl)c2)c1N,-4,.,14,-3,.,.,.
O=C(COc1ccccc1Cl)Nc1ccc(N2CCCC2)cc1,26*,12,4,5,-6,45*,7
Cc1ccc(NC(=O)CN(C)C(=O)COC(=O)c2nc3nccc(C)n3n2)cc1,8,0,0,-1,33,.,.
COc1cc(OC)c(C(=O)/C=C/c2ccccc2)c(O)c1O,39*,8,-1,-5,-5,50*,38*
Cc1cccc(C)c1NC(=S)N(Cc1cccs1)C1CCCC1,1,2,6,5,0,.,.
CC(=O)Nc1ccc(S(=O)(=O)N2CCCC3CCCCC32)cc1 (configuration not stated),-2,-2,-2,1,-2,.,.
O=C(COC(=O)c1ccc(Cl)c(S(=O)(=O)N2CCCCC2)c1)NC1CCCCC1,0,.,-3,-3,.,.,.
CCCC(=O)N1CCC1(C)C(=O)Nc1ccc(-n2cccc2)cc1 (configuration not stated),-4,.,7,-5,.,.,.
Cc1ccc(C)c(N(CC(=O)NC2CCCC2)C(=O)CCC(=O)Nc2cc(C)on2)c1,1,-1,-1,-7,4,.,.
O=C(/C=C/c1cccs1)c1cc(Br)ccc1OC(=O)N1CCOCC1,25*,-4,17,-2,-9,57*,40*
CC(Oc1ccc(Br)cc1)C(=O)N1CCC(C(N)=O)CC1 (configuration not stated),45*,0,1,5,1,10,7
COc1ccc(/C=C2/CSC/C(=C/c3ccc(OC)c(OC)c3)C2=O)cc1OC,55*,.,-5,5,0,81*,68*
COc1ccc(C(=O)C(CN2CCOCC2)c2ccccc2)cc1 (configuration not stated),19,1,1,-3,5,.,.
CC(C)N1CCC2(CC1)N=C(c1ccc3c(c1)OCO3)CC(c1cc(Cl)ccc1O)N2 (configuration not stated),75*,35,9,-7,17,31*,62*
O=C(O)c1ccccc1-c1csc(-c2ccccc2)n1,-5,1,5,6,3,.,.
O=C(Nc1nc2c(Br)cccc2s1)C1CC1,6,-4,-3,-5,-1,.,.
Cc1ccc([N+](=O)[O-])cc1NC(=O)CSc1nncn1-c1ccccn1,24*,1,-18,6,-11,-2,5
Cc1ccc(Cn2cc(CN3CC(N4CCN(C5CCN(C)CC5)CC4)CS3(=O)=O)nn2)cc1 (configuration not stated),7,.,-3,-6,.,.,.
CCNC(=O)c1ccccc1CCc1ccccc1,1,0,-2,1,0,.,.
Cc1[nH]c(=O)[nH]c(=O)c1S(=O)(=O)N1CCCCC1,29*,-1,-14,-1,12,-2,16*
Cc1ccc(C(C)C)cc1OCC(=O)N1CCN(C(=O)c2ccco2)CC1,24*,0,-3,1,-3,3,-2
CC(=O)c1cccc(NC(=O)c2c(F)c(F)c(F)c(F)c2F)c1,3,0,-3,8,4,.,.
COc1ccccc1CNC(c1ccccc1)c1ccccc1,-9,2,13,2,-4,.,.
COc1cc(/C=N/N=C(N)N)ccc1OCc1ccc(Cl)cc1,24*,4,13,-3,38,8,6
COCC(C)NS(=O)(=O)c1ccc(C(=O)NC(Cc2ccccc2)c2ccccc2)cc1 (configuration not stated),-17,2,2,-7,-8,.,.
SMILES,ABHD5-PLIN5 inh,NTR1 agonist,Granule exo inh,m5-HT2A agonist,Beta2AR agonist,ABHD5-PLIN5 conf,HNF4 split-luc
O=C(Oc1ccccc1/C=C\C(=O)c1cc2ccccc2o1)c1cccc(F)c1,32*,32,55,-1,24,99*,95*
Cc1ccc(NCc2nc3ccccc3n2CCOc2ccccc2)cc1,26*,1,3,-6,7,6,2
CN(C(=O)c1ccoc1)c1ccc2ccccc2c1,-1,0,0,-2,4,.,.
CCCCNC(=O)c1nc(-c2ccc(C(F)(F)F)cc2)oc1-c1ccccc1,11,.,-1,-5,.,.,.
CS(=O)(=O)c1ccc(Cl)c(NC(=O)Cc2c(F)cccc2Cl)c1,-1,4,0,0,-2,.,.
Cc1c(C(=O)c2no[n+]([O-])c2C(=O)c2cnn(C)c2C)cnn1C,29*,-1,48,-2,10,58*,74*
Cc1ccc(Cn2cc(CN3CC(N4CCN(Cc5cccc(C)c5)CC4)CS3(=O)=O)nn2)cc1 (configuration not stated),2,.,3,5,.,.,.
CNC[C@@H]1Oc2ccc(NS(=O)(=O)c3ccc(Cl)cc3)cc2C(=O)N([C@H](C)CO)C[C@@H]1C,25*,0,24,-1,-10,19,-4
Cc1nnnn1/C(=C\c1ccccc1)C(=O)OCC(=O)NC1CCCCC1,25*,3,0,-5,18,55*,62*
COc1ccccc1Cc1c(-c2ccco2)nc2ccc(C)cn12,56*,.,44,-5,.,27*,48*
Cc1ccc(C)c(N2CCN(C3C(=O)Nc4ccccc4-n4nnnc43)CC2)c1 (configuration not stated),0,.,10,7,.,.,.
CC1=NOC(=O)/C1=C\c1ccc(-c2ccc(Br)cc2)o1,38*,.,33,-3,83*,93*,106*
Cc1ccc(NC(=O)Cn2nnc(C(=O)NCc3cccs3)c2N)cc1,-1,-2,-3,-1,-4,.,.
O=C1NC(=Nc2ccc(O)cc2)S/C1=C\C=C\c1ccco1,33*,4,9,0,22,27*,45*
COc1ccccc1Cc1c(-c2ccco2)nc2c(C)cc(Br)cn12,58*,.,40,-6,.,36*,40*
COCCNC(=O)C1CCCN(C(=O)COc2ccc(Cl)cc2Cl)CC1 (configuration not stated),-7,.,-2,-5,.,.,.
O=C(O)c1cccc(Nc2cc(Cl)c3nonc3c2[N+](=O)[O-])c1,29*,-1,-5,1,-5,58*,95*
O=C(c1ccccc1)C(CCC(CN1CCOCC1)C(=O)c1ccccc1)CN1CCOCC1 (configuration not stated),58*,13,76*,-9,9,46*,102*
C[C@H]1CN([C@@H](C)CO)C(=O)c2cc(C#CC3(O)CCCC3)cnc2O[C@H]1CN(C)C(=O)C1CC1,3,.,1,-2,.,.,.
CC(OC(=O)CCN=C1NS(=O)(=O)c2ccccc21)C(=O)Nc1ccc(F)cc1 (configuration not stated),9,-2,-6,2,3,.,.
